# Source: PubChem BioAssay (EPA / NIEHS)
# “And” between values parts separate entries of the source, which are not always exact repeats. Equal entries are not always repeated. A structure can be active in one record and inactive in another. The source made the active and inactive calls. The calls were made as follows: active = hit-call score of the fitted dose curve at least 0.9, where 1 is the maximum; inactive = score below 0.9.
# Assays:
# [1] = read-out: Interleukin 17F (IL17F), IL17F (gene 112744); experiment: BSK_BT_xIL17F: BioMAP Diversity Plus: BT Assay for Interleukin 17F (IL17F) Biomarker Activity (AID 2284243); conditions: primary human B cells with PBMC
# How it was run: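 Luminex readout of IL-17F secretion, 24 h; cells: human B cells with PBMC; positive-direction analysis, DMSO control.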
# [2] = read-out: Actin alpha 1 (ACTA1), ACTA1 (gene 58); experiment: BSK_MyoF_ACTA1: BioMAP Diversity Plus: MyoF Assay for Actin alpha 1 (ACTA1) Biomarker Activity (AID 2284244); conditions: primary human lung fibroblasts
# How it was run: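 alpha-SMA levels read by ELISA against DMSO baseline, 24 h post-dose, in primary human lung fibroblasts. Parallel cultures stained with 0.1% SRB after 10% TCA fixation (560 nm) to flag overt cytotoxicity.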
# [3] = read-out: Interleukin 2 (IL2), IL2 (gene 3558); experiment: BSK_BT_xIL2: BioMAP Diversity Plus: BT Assay for Interleukin 2 (IL2) Biomarker Activity (AID 2284245); conditions: primary human B cells with PBMC
# How it was run: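 Secreted IL-2 was read by Luminex xMAP from B cells co-cultured with PBMC (human primary) 24 h post-dosing; activity was analysed as gain of signal relative to DMSO vehicle.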
# [4] = read-out: Basic fibroblast growth factor (bFGF), FGF2 (gene 2247); experiment: BSK_MyoF_bFGF: BioMAP Diversity Plus: MyoF Assay for Basic fibroblast growth factor (bFGF) Biomarker Activity (AID 2284246); conditions: primary human lung fibroblasts
# How it was run: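 bFGF was measured by ELISA in primary human lung fibroblasts 24 h after chemical addition. Signal was analysed as positive-direction change relative to DMSO baseline.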
# [5] = read-out: Collagen IV, COL4A1 (gene 1282); experiment: BSK_MyoF_CollagenIV: BioMAP Diversity Plus: MyoF Assay for Collagen IV Biomarker Activity (AID 2284247); conditions: primary human lung fibroblasts
# How it was run: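 Collagen IV quantified by ELISA in human lung fibroblast cultures 24 h after chemical treatment, with DMSO as baseline. Parallel SRB staining (0.1% SRB after TCA fixation, 560 nm) flags overt cytotoxicity.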
# [6] = read-out: Plasminogen activator inhibitor-1 (PAI1), SERPINE1 (gene 5054); experiment: BSK_MyoF_PAI1: BioMAP Diversity Plus: MyoF Assay for Plasminogen activator inhibitor-1 (PAI1) Biomarker Activity (AID 2284256); conditions: primary human lung fibroblasts;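 also: PAI-1 protein level measured by ELISA in fibroblast cultures; PAI-1 read 24 h after compound addition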
# How it was run: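 In this multiplexed primary-cell system, fibroblasts from human lung received compound for 24 h before ELISA detection of PAI-1; overt toxicity was checked by SRB (0.1%, TCA-fixed, 560 nm) in parallel wells.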
# [7] = read-out: Monokine induced gamma interferon (MIG), CXCL9 (gene 4283); experiment: BSK_KF3CT_MIG: BioMAP Diversity Plus: KF3CT Assay for Monokine induced gamma interferon (MIG) Biomarker Activity (AID 2284248); conditions: primary human keratinocytes with fibroblasts
# How it was run: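 MIG in dosed human skin co-cultures was measured by ELISA at 24 h, relative to DMSO.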
# [8] = read-out: Collagen I, COL1A1 (gene 1277); experiment: BSK_hDFCGF_CollagenI: BioMAP Diversity Plus: hDFCGF Assay for Collagen I Biomarker Activity (AID 2284250); conditions: primary human foreskin fibroblasts
# How it was run: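 Collagen I quantified by ELISA 24 h after chemical dosing of human dermal fibroblast primary cells, with parallel SRB staining (0.1%, TCA-fixed, 560 nm) for overt cytotoxicity.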
# [9] = read-out: Interferon-inducible T-cell alpha chemoattractant (ITAC), CXCL11 (gene 6373); experiment: BSK_hDFCGF_ITAC: BioMAP Diversity Plus: hDFCGF Assay for Interferon-inducible T-cell alpha chemoattractant (ITAC) Biomarker Activity (AID 2284251); conditions: primary human foreskin fibroblasts
# How it was run: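 Chemical dosing of primary human foreskin fibroblast cultures preceded ELISA measurement of I-TAC at 24 h. Response was analysed in the positive direction using DMSO as baseline, while parallel SRB staining measured cytotoxicity.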
# [10] = read-out: Plasminogen activator inhibitor-1 (PAI1), SERPINE1 (gene 5054); experiment: BSK_KF3CT_PAI1: BioMAP Diversity Plus: KF3CT Assay for Plasminogen activator inhibitor-1 (PAI1) Biomarker Activity (AID 2284252); conditions: primary human keratinocytes with fibroblasts
# How it was run: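 PAI-1 levels quantified by ELISA after 24 h compound exposure of primary human skin keratinocytes co-cultured with fibroblasts. Activity is the gain relative to DMSO; cytotoxicity tracked in parallel cultures via SRB staining.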
# [11] = read-out: Monocyte Chemoattractant Protein-1 (MCP1), CCL2 (gene 6347); experiment: BSK_IMphg_MCP1: BioMAP Diversity Plus: IMphg Assay for Monocyte Chemoattractant Protein-1 (MCP1) Biomarker Activity (AID 2284253); conditions: primary human endothelial cells with macrophages
# How it was run: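 ELISA readout of MCP-1 at 24 hours in IMphg co-cultures of venular endothelial cells and macrophages, normalised to DMSO; parallel cultures stained with sulforhodamine B for overt cytotoxicity.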
# [12] = read-out: Interleukin-8 (IL8), CXCL8 (gene 3576); experiment: BSK_KF3CT_IL8: BioMAP Diversity Plus: KF3CT Assay for Interleukin-8 (IL8) Biomarker Activity (AID 2284254); conditions: primary human keratinocytes with fibroblasts
# How it was run: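 Using parallel SRB-stained cultures to flag overt toxicity, the study quantified IL-8 by ELISA in human keratinocyte–foreskin fibroblast co-cultures 24 h after dosing, with DMSO as negative control and baseline.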
# [13] = read-out: CD69, CD69 (gene 969); experiment: BSK_IMphg_CD69: BioMAP Diversity Plus: IMphg Assay for CD69 Biomarker Activity (AID 2284257); conditions: primary human endothelial cells with macrophages
# How it was run: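 Readout is ELISA for CD69 in primary human venular endothelial cell/macrophage co-culture, taken at 24 h post-dosing. SRB staining of parallel cultures gauged overt cytotoxicity; signal increase versus DMSO defined activity.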
# [14] = read-out: Eotaxin 3, CCL26 (gene 10344); experiment: BSK_BF4T_Eotaxin3: BioMAP Diversity Plus: BF4T Assay for Eotaxin 3 Biomarker Activity (AID 2284258); conditions: primary human bronchial epithelial cells with fibroblasts
# How it was run: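 ELISA measurement of Eotaxin-3 after 24 h chemical exposure in a bronchial epithelial/dermal fibroblast co-culture, with DMSO as baseline. Parallel SRB staining (0.1% SRB after 10% TCA fixation, 560 nm) flagged overt cytotoxicity.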
# [15] = read-out: Monocyte Chemoattractant Protein-1 (MCP1), CCL2 (gene 6347); experiment: BSK_BF4T_MCP1: BioMAP Diversity Plus: BF4T Assay for Monocyte Chemoattractant Protein-1 (MCP1) Biomarker Activity (AID 2284259); conditions: primary human bronchial epithelial cells with fibroblasts
# How it was run: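 MCP-1 ELISA readout taken 24 h after dosing in the BF4T system (bronchial epithelial cells plus dermal fibroblasts). Parallel SRB total-protein staining flagged cytotoxicity; DMSO served as baseline, positive fitting direction.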
# [16] = read-out: Intercellular Adhesion Molecule 1 (ICAM1), ICAM1 (gene 3383); experiment: BSK_BF4T_ICAM1: BioMAP Diversity Plus: BF4T Assay for Intercellular Adhesion Molecule 1 (ICAM1) Biomarker Activity (AID 2284260); conditions: primary human bronchial epithelial cells with fibroblasts
# How it was run: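 ICAM-1 levels measured by ELISA after 24 h chemical treatment of bronchial epithelial cell/dermal fibroblast co-cultures, read against DMSO baseline. Overt cytotoxicity checked in parallel cultures by sulforhodamine B staining.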
smiles,measurement,setting,value
CCCCNc1ccccc1,outcome,[1],inactive
same,outcome,[2],inactive
same,outcome,[3],inactive
same,outcome,[4],inactive
same,outcome,[5],inactive
same,outcome,[6],inactive
OCCCC(F)(F)C(F)(F)C(F)(F)F,outcome,[1],inactive
same,outcome,[2],inactive
same,outcome,[3],inactive
same,outcome,[4],inactive
same,outcome,[5],inactive
same,outcome,[7],inactive
same,outcome,[8],inactive
same,outcome,[9],inactive
same,outcome,[10],inactive
same,outcome,[11],inactive
same,outcome,[12],inactive
same,outcome,[6],inactive
same,outcome,[13],inactive
same,outcome,[14],inactive
same,outcome,[15],inactive
same,outcome,[16],inactive
CCCCCCOC(=O)c1ccccc1O,outcome,[7],inactive
same,AC50,[8],18.7 µM (active) and 10.1 µM (active)
same,AC50,[9],40.7 µM (active) and 45.2 µM (active)
same,AC50,[10],17.4 µM (active)
same,outcome,[10],inactive
same,outcome,[12],inactive
FC(F)(F)C(F)(F)C(F)(F)C(F)(F)C(F)(F)C(F)(F)C(F)(F)Br,outcome,[1],inactive
same,outcome,[2],inactive
same,outcome,[3],inactive
same,outcome,[4],inactive
same,outcome,[5],inactive
same,outcome,[7],inactive
same,outcome,[8],inactive
same,outcome,[9],inactive
same,outcome,[10],inactive
same,outcome,[11],inactive
same,outcome,[12],inactive
same,outcome,[6],inactive
same,outcome,[13],inactive
same,outcome,[14],inactive
same,outcome,[15],inactive
same,outcome,[16],inactive
CCN(CC)c1ccc2c(C)cc(=O)oc2c1,outcome,[1],inactive
same,outcome,[2],inactive
same,outcome,[3],inactive
same,outcome,[4],inactive
same,outcome,[5],inactive
same,outcome,[6],inactive
FC(F)(F)C(F)(F)C(F)(F)C(F)(F)C(F)(F)CCI,outcome,[1],inactive
same,outcome,[2],inactive
same,outcome,[3],inactive
same,outcome,[4],inactive
same,outcome,[5],inactive
same,outcome,[7],inactive
same,outcome,[8],inactive
same,AC50,[9],30 µM (active) and 40.9 µM (active)
same,outcome,[10],inactive
same,outcome,[11],inactive
same,outcome,[12],inactive
same,outcome,[6],inactive
same,outcome,[13],inactive
same,AC50,[14],38.6 µM (active)
same,outcome,[14],inactive
same,outcome,[15],inactive
same,outcome,[16],inactive
C=C(C)C(=O)OCCC(F)(F)C(F)(F)C(F)(F)C(F)(F)C(F)(C(F)(F)F)C(F)(F)F,outcome,[1],inactive
same,outcome,[2],inactive
same,outcome,[3],inactive
same,outcome,[4],inactive
same,outcome,[5],inactive
same,outcome,[7],inactive
same,outcome,[8],inactive
same,outcome,[9],inactive
same,outcome,[10],inactive
same,outcome,[11],inactive
same,outcome,[12],inactive
same,outcome,[6],inactive
same,outcome,[13],inactive
same,outcome,[14],inactive
same,outcome,[15],inactive
same,outcome,[16],inactive
NC(=O)C(F)(F)C(F)(F)C(F)(F)C(F)(F)F,outcome,[1],inactive
same,outcome,[2],inactive
same,outcome,[3],inactive
same,outcome,[4],inactive
same,outcome,[5],inactive
same,outcome,[7],inactive
same,outcome,[8],inactive
same,outcome,[9],inactive
same,outcome,[10],inactive
same,outcome,[11],inactive
same,outcome,[12],inactive
same,outcome,[6],inactive
same,outcome,[13],inactive
same,outcome,[14],inactive
same,AC50,[15],26.5 µM (active)
same,outcome,[15],inactive
same,outcome,[16],inactive
